In PubChem BioAssay (NCI):
About 79,000 compounds went through this panel and 15% of them were active in at least one assay; those are over-represented in the sample as a whole. The source made the active and inactive calls. Cut-off read from the data, not from the text of the source: active = growth inhibition above about 70%; inactive = the rest.

Assays:
[1] = NCI Yeast Anticancer Drug Screen. Data for the rad52 strain (AID 147);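 note: 0% = growth of vehicle-treated control cultures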; conditions: S. cerevisiae rad52 mutant growth inhibition, hits give high values
Method in brief: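 Inhibition of yeast growth, referenced to vehicle controls, was the measured output for a strain with defective DNA damage repair.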

[2] = NCI Yeast Anticancer Drug Screen. Data for the wt1 strain (AID 149);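 note: 0% = growth of vehicle-treated wt1 cultures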; conditions: S. cerevisiae wt1 strain (SPY 50644) growth inhibition, hits give high values
Method in brief: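 The wt1 strain was treated with compounds, and growth was compared with vehicle-treated cultures to give inhibition.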

[3] = NCI Yeast Anticancer Drug Screen. Data for the rad50EPP+ strain (AID 151);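 note: 0% = growth of vehicle-treated control cultures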; conditions: S. cerevisiae rad50 mutant strain, hits give high values
Method in brief: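 Genetically defined yeast (rad50EPP+, DNA damage repair alteration) is grown with compound, and inhibition of growth is expressed relative to vehicle-treated controls.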

[4] = NCI Yeast Anticancer Drug Screen. Data for the rad50 strain (AID 155);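 note: 0% = growth of vehicle-only cultures of the same strain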; conditions: S. cerevisiae rad50 strain growth inhibition, hits give high values
Method in brief: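 Cells are treated with compound, grown, and their growth is then scored against vehicle-only cultures of the same repair-deficient yeast strain.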

[5] = NCI Yeast Anticancer Drug Screen. Data for the mec2-1 strain (AID 157); conditions: S. cerevisiae mec2-1 strain, hits give high values
Method in brief: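 Each compound was tested on mec2-1 yeast, a strain altered in DNA damage repair or cell cycle control. Growth inhibition is reported relative to vehicle.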

[6] = NCI Yeast Anticancer Drug Screen. Data for the sgs1 mgt1 strain (AID 161);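 note: 0% = growth of cultures given vehicle only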; conditions: S. cerevisiae sgs1 mgt1 strain, hits give high values
Method in brief: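 Mutant yeast exposed to compound; growth scored against vehicle-only wells.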

[7] = NCI Yeast Anticancer Drug Screen. Data for the CLN2oe strain (AID 163);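 note: 0% = growth of vehicle-only control cultures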; conditions: S. cerevisiae CLN2oe strain, hits give high values
Method in brief: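 First, the altered yeast strain was treated with each compound; second, its growth was measured; finally, inhibition was derived by comparison with vehicle controls.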

[8] = NCI Yeast Anticancer Drug Screen. Data for the cln2 rad14 strain (AID 165);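 note: 0% = growth equal to vehicle treated cultures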; conditions: S. cerevisiae cln2 rad14 strain, hits give high values
Method in brief: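 Test compounds were added to cln2 rad14 yeast cultures; inhibition of growth was then determined by comparison with vehicle treatment.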

[9] = NCI Yeast Anticancer Drug Screen. Data for the wt2 strain (AID 169);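 note: 0% = growth of vehicle-treated yeast cultures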; conditions: S. cerevisiae wt2 strain growth inhibition, hits give high values
Method in brief: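 The panel's yeast strains carry defined changes in DNA repair or cell cycle genes. Each strain is grown with compound, and growth loss is scored relative to vehicle.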

[10] = NCI Yeast Anticancer Drug Screen. Data for the mlh1 strain (AID 171);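 note: 0% = growth of vehicle-treated control cultures of the same strain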; conditions: S. cerevisiae mlh1 strain growth inhibition, hits give high values
Method in brief: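 Inhibition values reflect reduced yeast growth in the presence of compound, referenced to vehicle controls, using a strain chosen for its alteration in DNA repair or cell cycle control.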

[11] = NCI Yeast Anticancer Drug Screen. Data for the sgs1 strain (AID 173);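 note: 0% = growth of vehicle-only control cultures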; conditions: S. cerevisiae sgs1 mutant, hits give high values
Method in brief: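 Vehicle-treated cultures served as reference for growth inhibition of a yeast strain altered in DNA damage repair or cell cycle control after compound exposure.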

[12] = NCI Yeast Anticancer Drug Screen. Data for the mlh1 rad18 strain (AID 175); conditions: S. cerevisiae mlh1 rad18 strain growth inhibition, hits give high values
Method in brief: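 Inhibition values reflect reduced growth of mutant yeast versus vehicle-treated controls following compound exposure; the mutations affect DNA damage repair.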

[13] = NCI Yeast Anticancer Drug Screen. Data for the rad18 strain (AID 177); conditions: S. cerevisiae rad18 mutant growth inhibition, hits give high values
Method in brief: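 Steps: expose repair-mutant yeast to compound; measure growth; express as inhibition relative to vehicle control.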

[14] = at 5.0 µM (retest, dose inferred, filed as 0.5)
[15] = at 50.0 µM (retest, dose inferred, filed as 5.0)

Measured: growth inhibition

CC(=O)C1=C(C)O/C(=C/c2cccc(Cl)c2)C1=O
active: [1]; at 100.0 µM 99% | [3]; at 100.0 µM 88% | [4]; at 100.0 µM 96% | [5]; at 50.0 µM 71% | [5]; at 100.0 µM 96% | [7]; at 100.0 µM 98% | [9]; at 33.0 µM 71% | [9]; at 100.0 µM 91% | [10]; at 100.0 µM 75% | [11]; at 100.0 µM 95% | [12]; [15] 88% | [12]; at 50.0 µM 91.3% | [13]; at 100.0 µM 99%
inactive: [1]; at 1.2 µM 14% | [1]; at 3.7 µM 36% | [1]; at 11.0 µM 27% | [1]; at 33.0 µM 36% | [2]; at 1.2 µM -7% | [2]; at 3.7 µM 2% | [2]; at 11.0 µM 2% | [2]; at 33.0 µM -2% | [2]; at 100.0 µM 25% | [3]; at 1.2 µM 16% | [3]; at 3.7 µM 25% | [3]; at 11.0 µM 22% | [3]; at 33.0 µM 32% | [4]; at 1.2 µM -4% | [4]; at 3.7 µM 19% | [4]; [14] -1% | [4]; at 11.0 µM 21% | [4]; at 33.0 µM 18% | [4]; [15] 59% | [4]; at 50.0 µM 52.7% | [5]; at 1.2 µM -9% | [5]; at 3.7 µM 2% | [5]; [14] 2% | [5]; at 11.0 µM 0% | [5]; at 33.0 µM 7% | [5]; [15] 68% | [6]; [14] 10% | [6]; [15] 60% | [6]; at 50.0 µM 10.7% | [7]; at 1.2 µM 5% | [7]; at 3.7 µM 5% | [7]; at 11.0 µM 15% | [7]; at 33.0 µM 29% | [8]; [14] 6% | [8]; [15] 12% | [8]; at 50.0 µM -1.45% | [9]; at 1.2 µM -12% | [9]; at 3.7 µM 6% | [9]; at 11.0 µM 16% | [10]; at 1.2 µM -3% | [10]; at 3.7 µM -4% | [10]; at 11.0 µM 4% | [10]; at 33.0 µM 9% | [11]; at 1.2 µM 2% | [11]; at 3.7 µM 36% | [11]; at 11.0 µM 29% | [11]; at 33.0 µM 39% | [12]; [14] 9% | [13]; at 1.2 µM -7% | [13]; at 3.7 µM 16% | [13]; at 11.0 µM 13% | [13]; at 33.0 µM 28%
